PubChem BioAssay (NCI)
The panel holds about 79,000 compounds, 15% with a hit somewhere; the sample as a whole holds those more often. Active and inactive are the calls of the source. Cut-off read from the data, not from the text of the source: active = growth inhibition above about 70%; inactive = the rest.

How the values were obtained:
[1] = NCI Yeast Anticancer Drug Screen. Data for the rad50 strain (AID 155);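 note: 0% = growth of vehicle-only cultures of the same strain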; settings: S. cerevisiae rad50 strain growth inhibition; at 50.0 µM; active compounds read high
Summary of the method: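 Relative growth inhibition (compound vs vehicle) was measured in yeast with a defined repair-gene alteration.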

[2] = NCI Yeast Anticancer Drug Screen. Data for the mec2-1 strain (AID 157); settings: S. cerevisiae mec2-1 strain, at 50.0 µM, active compounds read high
Summary of the method: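 Test agents were screened against the mec2-1 yeast strain, with defined DNA repair or cell cycle alteration. Growth was scored as inhibition against vehicle-only controls.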

[3] = NCI Yeast Anticancer Drug Screen. Data for the sgs1 mgt1 strain (AID 161);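 note: 0% = growth of cultures given vehicle only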; settings: S. cerevisiae sgs1 mgt1 strain, at 50.0 µM, active compounds read high
Summary of the method: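 Mutant yeast exposed to compound; growth scored against vehicle-only wells.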

[4] = NCI Yeast Anticancer Drug Screen. Data for the cln2 rad14 strain (AID 165);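 note: 0% = growth equal to vehicle treated cultures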; settings: S. cerevisiae cln2 rad14 strain, at 50.0 µM, active compounds read high
Summary of the method: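 Growth of compound-exposed yeast (cln2 rad14 genotype) measured and expressed as inhibition relative to vehicle.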

[5] = NCI Yeast Anticancer Drug Screen. Data for the bub3 strain (AID 167); settings: S. cerevisiae bub3 mutant strain, at 50.0 µM, active compounds read high
Summary of the method: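 Screening used yeast with an engineered genetic alteration affecting cell cycle control. Compound-exposed cultures were compared with vehicle cultures, and reduced growth was taken as inhibition.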

[6] = NCI Yeast Anticancer Drug Screen. Data for the mlh1 rad18 strain (AID 175); settings: S. cerevisiae mlh1 rad18 strain growth inhibition; at 50.0 µM; active compounds read high
Summary of the method: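 In this whole-cell yeast screen, a strain with altered DNA damage repair is challenged with compound, and its growth is measured against matched vehicle-treated controls.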

Measured: growth inhibition

O=[N+]([O-])c1ccc(N=P(c2ccccc2)(c2ccccc2)c2ccccc2)n2nnnc12
inactive: [1] 1.25% | [2] -27.8% | [3] -4.65% | [4] -10.2% | [5] -15.2% | [6] -6.85%

O=C(Cc1ccccc1)NCc1ccccc1
inactive: [1] -1.7% | [2] -7.15% | [3] 13.9% | [4] -3.3% | [5] 2.55% | [6] 8.7%

c1ccc(-c2c(-c3ccc4c(c3)CCCC4)c(-c3ccccc3)c3c(c2-c2ccccc2)-c2cccc4cccc-3c24)cc1
inactive: [1] -4.15% | [2] 2.8% | [3] -2.45% | [4] 13.3% | [5] -2.9% | [6] 2.75%

CC1(c2ccncc2)NC(=O)NC1=O (configuration not stated)
inactive: [1] 31.9% | [2] -12.6% | [3] 10.3% | [4] 1.4% | [5] -5.8% | [6] 18.6%

CC1(C(=O)O)C(=O)Oc2c1c1ccccc1c1ccccc21 (configuration not stated)
inactive: [1] 15.3% | [2] 10.7% | [3] 0.75% | [4] 10.8% | [5] 16.3% | [6] 27.5%

O=C1C2C3C=CC(C3)C2C(=O)N1c1ncc([N+](=O)[O-])s1 (configuration not stated)
inactive: [1] 17.8% | [2] -6.85% | [3] 26.9% | [4] -57.9% | [5] -14.2% | [6] 12.3%

CN(N)c1nc2c(N)ncnc2n1C1OC(CO)C(O)C1O (configuration not stated)
inactive: [1] 25.9% | [2] 24.1% | [3] 30.6% | [4] 13.8% | [5] 30% | [6] 48.3%

OCC1(CO)CCCO1
inactive: [1] 4.15% | [2] -21.9% | [3] -10.4% | [4] 5.1% | [5] -0.4% | [6] 2.55%

N#CCCNc1ccc2c(c1)Cc1ccccc1-2
inactive: [1] 1.65% | [2] 3.4% | [3] 18.6% | [4] -14.2% | [5] 12.4% | [6] -27.5%

CCOC(=O)C1=C(C)N(NC(N)=O)C2(N)N(NC(N)=O)C(C)=C(C(=O)OCC)C12C#N (configuration not stated)
inactive: [1] -6.95% | [2] 21.9% | [3] 17.6% | [4] 4.3% | [5] 10.6% | [6] -12.1%

O=C(COc1ccccc1)Nc1ccc(C(=O)O)cc1
inactive: [1] -2.95% | [2] -3.6% | [3] -3.35% | [4] 1.85% | [5] 22.1% | [6] 25.3%

CCC(CO)Nc1nc2c(c(=O)n(C)c(=O)n2C)n1CCO (configuration not stated)
inactive: [1] -21.9% | [2] -1.9% | [3] 1% | [4] 8.15% | [5] -14.7% | [6] -4.75%

CC(O)(COS(=O)(=O)c1ccccc1)c1ccccc1 (configuration not stated)
inactive: [1] -8.1% | [2] 0.7% | [3] -8.7% | [4] -14% | [5] 26.7% | [6] -8.4%

COc1cc(C2=C3C(=O)OCC3Cc3ccccc32)ccc1OCc1ccccc1 (configuration not stated)
inactive: [1] 18.9% | [2] -0.5% | [3] 7.5% | [4] 5.55% | [5] 11.1% | [6] 29.6%

CCN(CC)N1C(=O)[N+](CC)(CC)N=C1[O-]
inactive: [1] -8.55% | [2] 4.15% | [3] -11.6% | [4] -30.8% | [5] -5.35% | [6] 2.05%

O=C1CN(c2cccc(C(F)(F)F)c2)C(=O)CN1CCN1CC(=O)N(c2cccc(C(F)(F)F)c2)CC1=O
inactive: [1] -30.6% | [2] -6.4% | [3] -3.55% | [4] -6.45% | [5] -14.1% | [6] -5.2%

CCCCCCCCCCCCCCCCCCC(CO)CO
inactive: [1] -22.4% | [2] -20.6% | [3] -8.65% | [4] -45% | [5] -10.2% | [6] 1.8%

COc1cccc(C2c3cc4c(cc3OC(C)(O)C2C)OCO4)c1OC (configuration not stated)
inactive: [1] 22.6% | [2] 4.05% | [3] 39.5% | [4] 13.9% | [5] 24.8% | [6] 21.6%

CC(=O)NC1(C)CC[C@H]2CC1C(C)=NC2(C)C (some centres not stated)
inactive: [1] -13.2% | [2] -3.95% | [3] -6.9% | [4] 2.85% | [5] -8.15% | [6] -14.3%

CC/C(CCC(=O)OC)=N/Nc1ccc([N+](=O)[O-])cc1[N+](=O)[O-]
inactive: [1] 4.05% | [2] 7.25% | [3] 6.9% | [4] -22.6% | [5] -5.9% | [6] -10.6%

O=C(O)CNC(=O)c1ccc2cc(C(=O)N3CC(CCl)c4ccc([N+](=O)[O-])cc43)[nH]c2c1 (configuration not stated)
inactive: [1] -6.45% | [2] -4% | [3] -3.95% | [4] -0.1% | [5] -34.3% | [6] -35%

CCCCCCCCCCCCCC(=O)CC
inactive: [1] 56.3% | [2] -3.35% | [3] 17.9% | [4] 19.1% | [5] 12.4% | [6] 21.9%

CC(=O)c1ccc(NC(=O)CSc2nc(C)nc3c2sc(=S)n3-c2ccccc2)cc1
inactive: [1] -15.1% | [2] -10.8% | [3] -0.1% | [4] -24.1% | [5] -8.2% | [6] -22.1%

CC(NC(=O)c1ccccc1)C1CCCCC1 (configuration not stated)
inactive: [1] -5.2% | [2] -1.85% | [3] -1.4% | [4] -49.8% | [5] -12.7% | [6] 0.75%

Cc1cccc(CN(C)Cc2cc(Cl)cc(C)c2O)c1O
inactive: [1] 14.8% | [2] -1.6% | [3] 1.1% | [4] -36% | [5] -1.25% | [6] 4.15%

CC(C)[C@@H]1NC(=O)[C@@H]2N=C(O[C@H]2C)[C@H](C(C)C)NC(=O)C2N=C1O[C@H]2C
inactive: [1] 11% | [2] 4.75% | [3] 2.15% | [4] 9.45% | [5] 10.3% | [6] -34.1%

COc1cccc(/C(CC(O)(C(F)(F)F)C(F)(F)F)=N\N(C)C)c1
inactive: [1] -30.6% | [2] -9.9% | [3] -8.7% | [4] -38.2% | [5] 1.5% | [6] -25.2%

O=C(O)c1cc(=O)c2c([nH]c3ccccc32)s1
inactive: [1] -4.9% | [2] -18.7% | [3] -14.6% | [4] 5.25% | [5] -14.3% | [6] 13.3%

O=S1c2ccccc2Sc2ccccc21
inactive: [1] 2.65% | [2] -8.4% | [3] -5.05% | [4] 1.6% | [5] -2% | [6] -2.25%

CC1(O)/C=C\C=C(\CO)C2CC(C)(C)C2(O)CC1 (configuration not stated)
inactive: [1] -29.9% | [2] -40% | [3] -43.1% | [4] -4.5% | [5] -46% | [6] -29.8%

CC(C)=C1CC(=O)NC1=O
inactive: [1] -10.8% | [2] 17.1% | [3] -3.2% | [4] 6.35% | [5] -6.05% | [6] 0.55%

Cc1ccc(C(=O)c2c(C)cccc2C(=O)O)c(C)c1
inactive: [1] -0.95% | [2] -2.1% | [3] 8.45% | [4] 12.6% | [5] -3.85% | [6] 29.4%

NC(CSSCC(N)=NC1CCCCC1)=NC1CCCCC1
inactive: [1] 6.5% | [2] 3.4% | [3] 13% | [4] 7.35% | [5] -1.45% | [6] 20%

OC(Cc1ccccc1)CN1CCN(c2ccccc2)CC1 (configuration not stated)
inactive: [1] 10.4% | [2] 4% | [3] 8% | [4] 17.1% | [5] 8.05% | [6] 4.05%

O=[N+]([O-])c1ccc(S(=O)(=O)Nc2c([N+](=O)[O-])cc([N+](=O)[O-])c3ccccc23)cc1
inactive: [1] 36.6% | [2] -3.9% | [3] 21.4% | [4] 12.7% | [5] 2.7% | [6] 18.4%

Cc1cccc(Nc2c(C(=O)O)cnc3cc4c(cc23)OCO4)c1
inactive: [1] -3.4% | [2] -4.85% | [3] 3.45% | [4] -49.8% | [5] -5.85% | [6] -6.1%

CC1(c2nc3ccccc3[nH]2)CCC(C(=O)O)C(C)(C)O1 (configuration not stated)
inactive: [1] 1.75% | [2] -11.2% | [3] -18.4% | [4] 15.6% | [5] -19.6% | [6] -32.9%
